# Data published in PubChem BioAssay AID2284330 (EPA ToxCast).
# Records with an inconclusive call do not appear. Activity calls are given as the source filed them. The calls were made as follows: active = hit-call score of the fitted dose curve at least 0.9, where 1 is the maximum; inconclusive = response in the unintended direction; inactive = score below 0.9.
# Test system: frog Glucocorticoid Receptor (GR), gene 397897
# Test: ATG_frGR_EcoTox2: Attagene TRANS-FACTORIAL EcoTox-2 HepG2 Assay for frog Glucocorticoid Receptor (GR)
# Method: ATG_EcoTox2 is a cell-based, multiplexed assay created by modifying the existing Attagene TRANS-FACTORIAL system to include a panel of nuclear receptors from some or all the following species: human (Homo sapiens), african clawed frog (Xenopus laevis), rainbow trout (Oncorhynchus mykiss), japanese medaka (Oryzias latipes), and zebrafish (Danio rerio). The ECOTOX2-FACTORIAL format uses HepG2, a human liver cell line, with measurements taken at 24 hours after chemical dosing in a 24-well plate. ATG_frGR_EcoTox2 is one of 29 assay components calculated in the ATG_EcoTox2 assay. It is designed to make measurements of mRNA induction, a form of inducible reporter, as detected with fluorescence intensity signals by Reverse transcription polymerase chain reaction (RT-PCR) and Capillary electrophoresis technology.The assay endpoint ATG_frGR_EcoTox2 was analyzed in the positive analysis fitting direction relative to DMSO as the negative control and baseline of activity. Using a type of inducible reporter, measures of mRNA for gain-of-signal activity can be used to understand the reporter gene at the transcription factor-level as they relate to the gene for glucocorticoid receptor. Furthermore, this assay endpoint can be referred to as a primary readout, because this assay has produced multiple assay endpoints where this one serves a reporter gene function. To generalize the intended target to other relatable targets, this assay endpoint is annotated to the nuclear receptor intended target family, where the subfamily is steroidal.
# Human liver HepG2 cells are transiently transfected with multiple reporter transcription units (MRTUs) in 6-well plates using FuGene 6 reagent (Roche; 3 ml FuGene/1 mg DNA). The MRTU constructs are regulated by a cis-regulating element (promoter). Each RTU expresses a GAL4-UAS that regulates the transcription of a nearby target reporter gene sequence. A major difference between the CIS and TRANS system is that in CIS activities of endogenous TFs are measured, whereas the TRANS assay evaluates changes in activities of exogenous, chimeric NR-Gal4 proteins. […] At the end of 24 hour incubation, total RNA was isolated using TriZol reagent (Invitrogen). The isolated RNA is then reverse-transcribed using oligo(dT) primer and Mo-MLV reverse transcriptase (Invitrogen) with DNAse I (Ambion) treatment for 30 min. The one-tenth of the produced cDNA was amplified by PCR using Taq DNA polymerase (Invitrogen) and two reporter sequence-specific primers. The PCR products were fluorescently labeled by primer extension with 6-arboxyfluorescein (6-FAM) 5'-labeled reporter sequence-specific primer (2 min at 95 C, 20 s at 68 C and 10 min at 72 C) and these products were digested with 5U of HpaI (New England Biolabs) for 2h at 37 C. The fragments were purified using Qiaquick PCR columns (Qiagen), analyzed on an ABI 3130xL genetic analyzer (Applied Biosystems) with peak positions identified by using a set of X-rhodamine (ROX)-labeled MapMarker1000 molecular weight standards (BioVentures). The raw capillary electrophoresis data was processed using Attagraph software (Attagene).
SMILES,outcome,AC50
CC(C)(Oc1ccc(C2CC2(Cl)Cl)cc1)C(=O)O (stereo unspecified),inactive,
CC(C)(Oc1ccc(Cl)cc1)C(=O)O,inactive,
C[C@]12C=CC(=O)C=C1CC[C@@H]1[C@@H]2C(=O)C[C@@]2(C)[C@H]1CC[C@]2(O)C(=O)CO,inactive,
CC(C)(Oc1ccc(CCNC(=O)c2ccc(Cl)cc2)cc1)C(=O)O,inactive,
C=C(c1ccc(C(=O)O)cc1)c1cc2c(cc1C)C(C)(C)CCC2(C)C,inactive,
Cc1cccc(Nc2cc(Cl)nc(SCC(=O)O)n2)c1C,inactive,
CC(C)OC(=O)C(C)(C)Oc1ccc(C(=O)c2ccc(Cl)cc2)cc1,inactive,
Cc1ccc(C)c(OCCCC(C)(C)C(=O)O)c1,inactive,
CC(c1cc2ccccc2s1)N(O)C(N)=O (stereo unspecified),,34.3 µM (active)
C[C@@H]1C[C@H]2[C@@H]3CCC4=CC(=O)C=C[C@]4(C)[C@@]3(F)[C@@H](O)C[C@]2(C)[C@@]1(O)C(=O)COP(=O)(O)O,,0.00998 µM (active)
CN(CCOc1ccc(CC2SC(=O)NC2=O)cc1)c1ccccn1 (stereo unspecified),,30.8 µM (active)
